Key:
Settings in all cases: concentration: 1 μM, replicates: in singlicate; n = 1
BMX = test system: BMX
BRAF = test system: BRAF
BRK = test system: T1, BRK
T1 construct: gene PTK6

BRSK1 = test system: BRSK1
BRSK2 = test system: BRSK2
BTK = test system: BTK
BUB1 = test system: BUB1
CAMK1B = test system: CAMK1B
CAMK1D = test system: CAMK1D
CAMK1G = test system: CAMK1G
CAMK1 = test system: CAMK1
CAMK2A = test system: CAMK2A
CAMK2B = test system: CAMK2B
CAMK2D = test system: CAMK2D
CAMK2G = test system: CAMK2G
CAMK4 = test system: CAMK4
CAMKK1 = test system: CAMKK1
CAMKK2 = test system: CAMKK2
CASK = test system: CASK
CDC2L1 = test system: T2, CDC2L1
T2 construct: gene CDK11B
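Also: KINOMEscan kinase panel screen.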

Compound | %Inh (BMX) | %Inh (BRAF) | %Inh (BRK) | %Inh (BRSK1) | %Inh (BRSK2) | %Inh (BTK) | %Inh (BUB1) | %Inh (CAMK1B) | %Inh (CAMK1D) | %Inh (CAMK1G) | %Inh (CAMK1) | %Inh (CAMK2A) | %Inh (CAMK2B) | %Inh (CAMK2D) | %Inh (CAMK2G) | %Inh (CAMK4) | %Inh (CAMKK1) | %Inh (CAMKK2) | %Inh (CASK) | %Inh (CDC2L1)
Cl.Cl.NCC(NCc1ccc(-c2ccnc3[nH]ccc23)s1)c1ccccc1 (stereo not shown) [GSK1321565] | 8% | 0% | 0% | 0% | 0% | 0% | 64% | 59% | 17% | 11% | 10% | 0% | 0% | 13% | 19% | 0% | 0% | 9% | 0% | 0%
COc1ccc(Nc2nccc(N3CCC(NC(=O)Nc4cccc(OC)c4)C3)n2)cc1 (stereo not shown) [GSK1379742] | 0% | 2% | 10% | 4% | 0% | 0% | 29% | 17% | 0% | 0% | 0% | 0% | 0% | 2% | 9% | 4% | 5% | 4% | 13% | 0%
CN(C)Cc1ccc(-c2ccc3c(Nc4ccc(Oc5ccccn5)cc4)ccnc3c2)o1 [GW567148] | 12% | 1% | 95.2% | 0% | 0% | 74% | 0% | 0% | 0% | 0% | 27% | 0% | 0% | 0% | 15% | 0% | 0% | 0% | 0% | 0%
Cl.c1ccc(-c2ccc3c(Nc4ccc5[nH]ncc5c4)ccnc3c2)nc1 [GW440137] | 0% | 7% | 20% | 0% | 2% | 0% | 47% | 36% | 18% | 5% | 11% | 0% | 0% | 12% | 16% | 0% | 0% | 19% | 13% | 0%
Cn1cc(-c2ccc3c(c2)CCN3C(=O)Cc2cccc(F)c2)c2c(N)ncnc21 [GSK2603358] | 0% | 4% | 26% | 14% | 67% | 0% | 52% | 34% | 74% | 11% | 79% | 0% | 0% | 16% | 34% | 0% | 26% | 29% | 17% | 0%
Cc1ccc(F)c(C(=O)Nc2cccc(-c3nn4ccccc4c3-c3ccnc(Nc4cccc(F)c4)n3)c2)c1F [GSK361061] | 48% | 68% | 74% | 12% | 0% | 0% | 42% | 0% | 18% | 12% | 26% | 5% | 0% | 8% | 15% | 11% | 17% | 14% | 19% | 0%
CCS(=O)(=O)c1ccc(OC)c(Nc2nccc(-c3c(-c4cccc(NC(=O)c5c(F)cccc5F)c4)nn4ncccc34)n2)c1 [GSK326180] | 0% | 90% | 93.5% | 0% | 0% | 15% | 28% | 33% | 12% | 7% | 9% | 0% | 0% | 15% | 27% | 0% | 0% | 20% | 16% | 0%
O=C(Nc1ccccc1F)NC1CCN(c2ccnc(Nc3ccc(F)cc3)n2)CC1 [GSK1379800] | 3% | 0% | 0% | 0% | 0% | 0% | 63% | 36% | 5% | 0% | 0% | 0% | 0% | 3% | 15% | 0% | 0% | 3% | 0% | 0%
CN1CCN(Cc2cccc(-c3ccc4c(Nc5ccc(Oc6ccccc6)cc5)ccnc4c3)c2)CC1 [GW578342] | 20% | 0% | 90.2% | 0% | 1% | 90.8% | 35% | 10% | 7% | 0% | 27% | 1% | 0% | 5% | 10% | 0% | 0% | 0% | 1% | 0%
Fc1ccc(-c2ncn(C3CCNCC3)c2-c2ccnc(Oc3ccc(-c4ccccc4)cc3)n2)cc1 [SB-245391] | 0% | 23% | 7% | 14% | 16% | 57% | 20% | 4% | 30% | 4% | 30% | 20% | 0% | 14% | 17% | 0% | 22% | 20% | 7% | 11%
COc1cc2c(cc1OCCN1CCNCC1)ncc1c3ccc(C#N)cc3[nH]c21 | 17% | 28% | 0% | 25% | 0% | 2% | 99% | 28% | 30% | 14% | 10% | 96.8% | 86% | 88% | 79% | 0% | 80% | 64% | 25% | 14%
COC(=O)Nc1nc2ccc(Oc3ccc(NC(=O)Nc4cc(C(F)(F)F)ccc4F)cc3)cc2n1C.Cl [GW692089] | 5% | 57% | 0% | 0% | 26% | 59% | 42% | 0% | 1% | 0% | 0% | 0% | 0% | 0% | 3% | 0% | 4% | 0% | 1% | 0%
CCn1c(-c2nonc2N)nc2c(C#CC(C)(C)O)ncc(OCCCCN)c21.O=C(O)C(F)(F)F.O=C(O)C(F)(F)F [GSK507274] | 19% | 8% | 27% | 0% | 0% | 0% | 37% | 0% | 40% | 7% | 31% | 0% | 0% | 4% | 19% | 50% | 0% | 0% | 19% | 0%
Cc1ccc(S(=O)(=O)Nc2ccc(Nc3nccc(Nc4cccc5[nH]ncc45)n3)cc2)cc1 [GSK581271] | 5% | 6% | 34% | 5% | 0% | 0% | 44% | 7% | 8% | 0% | 24% | 0% | 0% | 4% | 8% | 0% | 0% | 9% | 45% | 0%
COc1cc(Nc2nccc(N3CCC(NC(=O)Nc4cccc(C(C)=O)c4)C3)n2)cc(OC)c1OC (stereo not shown) [GSK1379753] | 1% | 0% | 8% | 5% | 0% | 0% | 31% | 0% | 20% | 0% | 42% | 0% | 0% | 0% | 0% | 0% | 0% | 4% | 0% | 0%
COc1ccc(Nc2nccc(NCCNC(=O)c3cc4ccccc4s3)n2)cc1 [GSK1379896] | 17% | 0% | 1% | 6% | 0% | 0% | 9% | 39% | 6% | 0% | 4% | 0% | 0% | 0% | 16% | 0% | 0% | 0% | 5% | 0%
O=C(Nc1cccc(-c2nn3ncccc3c2-c2ccnc(Nc3ccccc3)n2)c1)c1c(F)cccc1F [GSK198271] | 89% | 90.9% | 94.5% | 4% | 0% | 99.4% | 32% | 9% | 25% | 11% | 39% | 0% | 0% | 13% | 8% | 0% | 0% | 8% | 3% | 0%
